# RGS4 inhibitor: Inhibitors of Regulator of G Protein Signaling (RGS) 4: qHTS | Potency, µM (doses to about 114 µM), usual class: inhibitors | Transcreener GDP fluorescence polarization, RGS4-accelerated GTP hydrolysis | 390,000 compounds, 0.039% hits | Regulator of G-protein signaling 4 (Homo sapiens), P49798 | AID 504845, 2011; note: nearly all actives have a fitted effect of over 75% in size
# Target sequence (P49798 whole entry, looked up): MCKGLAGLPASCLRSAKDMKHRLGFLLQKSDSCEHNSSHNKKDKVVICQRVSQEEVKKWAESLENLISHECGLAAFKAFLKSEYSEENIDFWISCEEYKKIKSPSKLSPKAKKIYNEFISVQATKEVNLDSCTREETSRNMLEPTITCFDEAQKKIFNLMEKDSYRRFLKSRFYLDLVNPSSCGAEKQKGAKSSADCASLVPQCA
#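 MLSMR compounds (23 nl, pin-transferred) preincubated 10 min at room temperature with a 500nM (2x) first reagent, then RGS4 at 900nM (2x) plus Transcreener GDP mix added; fluorescence polarization (620/688 nm) read before and after 90 min at 30 °C.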
# KB-V1 cytotox: qHTS assay for MDR1-selective chemotherapeutics: Primary screen using the drug-selected MDR subline cells KB-V1; KB-V1 MDR cells viability, CellTiter-Glo, 72 h; Potency, µM (series often up to 46.1 µM), hits mostly cytotoxic; 400,000 compounds, 3.4% hits; note: nearly all actives have a fitted effect of over 60% in size
#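 Readout: CellTiter-Glo luminescence, 10 min after addition. Cells: KB-V1 MDR subline, 72 h at 37 degrees C with compound. Analysis: corrected, normalized data fitted to concentration-effect curves.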
# MCF10A rerep: A quantitative high throughput screen for small molecules that induce DNA re-replication in MCF 10a normal breast cells. MCF 10A DNA re-replication, Hoechst nuclear intensity, 48 h. Potency, µM (doses to about 46.1 µM), hits mostly activators. 350,000 compounds, 2.9% hits. AID 624296, 2012; note: nearly all actives have a fitted effect of over 50% in size
# KB-3-1 cytotox: qHTS assay for MDR1-selective chemotherapeutics: Primary screen using the parental adenocarcinoma cell KB-3-1. AID 1347075, 2019. Potency, µM (titrated, usually from 46.1 µM), most hits filed as cytotoxic. 400,000 compounds, 1.4% hits. KB-3-1 viability, CellTiter-Glo ATP luminescence, 72 h; note: nearly all actives have a fitted effect of over 60% in size
#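 Cells are dispensed, compounds pinned in, plates held at 37 °C for 72 h, then CellTiter-Glo is added and luminescence read after 10 minutes. Cell line: parental KB-3-1 in phenol-red-free DMEM, 10% FBS.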
# SW480 rereplic: A quantitative high throughput screen for small molecules that induce DNA re-replication in SW480 colon adenocarcinoma cells; SW480 DNA re-replication, Hoechst DNA content imaging, 48 h; Potency, µM (doses to about 46.1 µM), usual class: activators; 340,000 compounds, 1.8% hits; AID 624297, 2012; note: nearly all actives have a fitted effect of over 55% in size
#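 First, 250 cells per well were seeded. Next, compound or vehicle (23 nL) was pinned in, plates sat 48 hr at 37 C. Finally Hoechst was added for 40 min before fluorescence scanning.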
# TSG101-PTAP inh: qHTS Assay for Iinhibitors of HIV-1 Budding by Blocking the Interaction of PTAP/TSG101; 340,000 tested, under 10 active; Fluorescence polarization, FITC-PTAP peptide / Tsg101 binding; Tumor susceptibility gene 101 protein (Homo sapiens), Q99816; Potency, µM (titrated, usually from 115 µM), most hits filed as inhibitors; AID 493005, 2010; active = well fitted inhibition curve with a large enough effect in the main read-out, with a control signal flat, not every such curve was filed as active; inconclusive = small, poorly fitted or top-dose-only effect, or effect the other way, or a change in a side signal; inactive = no such curve, though single readings can be large or run the other way
# Target sequence (Q99816 whole entry, looked up): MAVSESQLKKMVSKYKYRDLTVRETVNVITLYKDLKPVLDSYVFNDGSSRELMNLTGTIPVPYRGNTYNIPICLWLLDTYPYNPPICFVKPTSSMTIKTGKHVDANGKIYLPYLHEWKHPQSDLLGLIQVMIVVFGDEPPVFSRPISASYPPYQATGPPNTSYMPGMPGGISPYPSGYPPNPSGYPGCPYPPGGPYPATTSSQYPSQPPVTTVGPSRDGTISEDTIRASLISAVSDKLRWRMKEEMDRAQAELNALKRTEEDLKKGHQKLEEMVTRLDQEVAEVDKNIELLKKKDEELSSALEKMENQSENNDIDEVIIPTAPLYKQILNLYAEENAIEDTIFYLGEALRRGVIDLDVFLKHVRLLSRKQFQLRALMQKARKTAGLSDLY
#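 Steps: Tsg101 binding domain dispensed (10 uM final), compounds pinned in DMSO, FITC-labeled PTAP-motif peptide added (50 nM final); after 20 min binding at room temperature, polarization measured.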
# A number is an active result; - = inactive; ? = inconclusive; . = no result given; ! = a repeat was not active; [ ] = another dose, or the depositor's remark. Compounds with a hit are over-represented: about 6.6% of the library has one in this group of screens. Unless noted, calls come from the whole dose curve; as a rule, active = well fitted curve in the direction sought with a large enough effect; inconclusive = small, poorly fitted or top-dose-only effect, or another doubt; inactive = no such curve, though single readings can be large; an effect the other way counts as inactive or inconclusive.
SMILES,RGS4 inhibitor,KB-V1 cytotox,MCF10A rerep,KB-3-1 cytotox,SW480 rereplic,TSG101-PTAP inh
O=c1cc(-c2ccc(Cl)cc2)[nH]c2ccccc12,-,-,15µM,?,?,-
CCC(C)Sc1cc(-c2nc3cc(C)ccn3c2NC2CCCCC2)ccc1OC (centres undefined),-,21µM,?,?,?,-
Cc1ccc(/C=C2/NC(=O)N(Cc3ccccc3)C2=O)o1,?,-,-,-,?,-
CN(C)CCCN1c2ccc3ccccc3c2Sc2cccc(Cl)c21,-,15µM,?,?,?,-
S=Cc1ccc(/C=C/c2ccnc3ccccc23)cc1,.,-,.,?,.,.
CN(c1ccccc1)S(=O)(=O)c1ccc(C(=O)NNC(=O)c2ccccc2)cc1,-,-,-,-,-,-
N#Cc1ccccc1OCCCN1CCC(C(O)(c2ccccc2)c2ccccc2)CC1,.,23.1µM,.,?,.,.
O=C(N/N=C/c1sc(=O)n(Cc2ccc(Br)cc2)c1Cl)c1ccco1,?,-,18µM,?,-,-
Cc1cccc(NC(=O)CSc2nc3ccccc3c3nc(CCc4c(C)n[nH]c4C)nn23)c1,-,23µM!,7.3µM,?,?,-
CCOC(=O)C1=CCN(S(=O)(=O)c2cccc(Cl)c2)C1c1ccccc1 (centres undefined),.,18µM,.,-,.,.
Cc1ccc([C@@H]2CC(=O)[C@@H]3CN(S(=O)(=O)c4ccccc4C)[C@H](c4ccc(Cl)cc4)C[C@@H]3N2S(=O)(=O)c2ccc(C)cc2)cc1,.,?,.,3.7µM,.,.
Cc1sc2nc(C3CC3)nc(SCC(=O)N3c4ccccc4CC3C)c2c1C (centres undefined),-,5.8µM,9.2µM,-,15µM,-
CCc1ccc(NC(=O)Cn2ccn(-c3ccc(C)c(C)c3)c(=O)c2=O)cc1,-,.,.,.,.,.
COc1ccc(COc2cc(-c3cccc(OC)c3)nc3ccc(NC(=O)c4ccc(OC)cc4)cc23)cc1,-,-,2.31µM,4.11µM,4.11µM,-
CCOc1ccc(C(C)NC(=O)c2cccc(F)c2)cc1 (centres undefined),-,?,-,-,-,-
C/C(=N\NC(=O)c1cc(-c2ccncc2)nc2ccccc12)c1ccc(N2CCOCC2)cc1,?,-,5.8µM,-,-,-
COc1cc(C(=O)NCC(c2ccco2)N2CCCC2)ccc1OCc1ccc(Cl)cc1Cl (centres undefined),-,?,18µM,-,?,-
O=C1NC(=S)S/C1=C\C=C\c1ccc([N+](=O)[O-])o1,?,4.1µM,-,?,?,-
COC(=O)CSc1cnc2ccccc2n1,-,-,-,-,-,-
C=CCN1CC(c2nc3ccccc3n2Cc2ccccc2)CC1=O (centres undefined),-,12µM,-,-,-,-
O=S1(=O)CCC(NC(=S)SCCOc2ccccc2)C1 (centres undefined),-,-,-,-,-[1.84 µM],-
CC(Oc1ccc(Cl)cc1Cl)C(=O)NC1=NN(c2ccccc2)C(=O)C1 (centres undefined),-[11.4 µM],-,18µM,-,-,-
O=C(c1cccc(S(=O)(=O)N2CCOCC2)c1)N1CCN(C/C=C/c2ccccc2)CC1,-,.,?,.,-,-
O=C(N/N=C/c1ccc(Br)s1)c1ccco1,-,-,-,-,-,-
Cc1nn(CC(=O)NCc2ccc(OC(C)C)cc2)c(=O)c2c(C)n(-c3ccc(Cl)cc3)nc12,-,.,.,.,.,.
SMILES,RGS4 inhibitor,KB-V1 cytotox,MCF10A rerep,KB-3-1 cytotox,SW480 rereplic,TSG101-PTAP inh
COc1ccc(C)c2sc(N(CCCN(C)C)C(=O)CS(=O)(=O)c3ccc(F)cc3)nc12,-,-,3.7µM,-,-,-
CCOC(=O)c1cc(-c2ccc(C)cc2)n(CCC(=O)Nc2nc3c(C)cccc3s2)c1C,-,-,.,-,.,.
CCOC(=O)c1ccc(NC(=O)CCc2c(C)nc3nc[nH]n3c2=O)cc1,-,-,.,-,.,.
Cn1c(SCc2ccc(F)cc2)nnc1-c1cccs1,-,16µM,-,-,-,-
CCSc1nc(-c2ccccc2)nc(C(Cl)Cl)n1,-,-,11.6µM,5.17µM,-,-
CC(=O)c1ccccc1NC(=O)CN1C(=O)CS/C1=C\c1nc(-c2ccc(C)cc2)cs1,-,-,-,-,-,-
Cc1cccc(OCCN2C(=O)C(=O)c3cccc(C)c32)c1,-,-,-,-,-,-
O=C(N/N=C/c1ccc(OC(F)F)cc1OC(F)F)c1ccc(Br)cc1,-,-,-,-,-,-
COc1ccc(S(=O)(=O)N2CCC3(CC2)OCCN3S(=O)(=O)c2c(C)cc(C)cc2C)cc1,-,-,-,-,-,-
COc1cc(/C=C(/C#N)C(=O)Nc2ccccc2)ccc1OCc1ccc(C(=O)O)cc1,-,-,-,-,-,-
COC(=O)N/N=C/c1cc(Cl)c(OCc2ccc(F)cc2)c(OC)c1,-,-,-,-,?,-
Cc1cccc(-n2ncc3c(NCc4ccco4)ncnc32)c1,-,-,16.4µM,?,?,-
CCn1c(=N)n(CC(=O)c2ccc(OC)c(OC)c2)c2ccccc21,-,13µM,-,-,-,-
COc1ccccc1NC(=O)CSC1=NCCN1,-,-,-,-,-,-
CCOc1cc(-c2nc3c(c(CC)nn3-c3ccccc3)c3cc(OC)c(OC)cc23)ccc1O,-,-,.,-,.,.
Cn1c(C2CC(=O)N(Cc3ccccc3)C2)nc2ccccc21 (centres undefined),-,-,-,-,-,-
COc1ccc(COc2cc(-c3cccc(OC)c3)nc3ccc(NC(=O)c4ccccc4)cc23)cc1,-,-,4.61µM,16.4µM,16.4µM,-
CC(OC(=O)c1ccccc1NCCO)C(=O)NC1CCCCC1C (centres undefined),-,9.2µM,-,-,-,-
Cc1nc2ccc(NS(=O)(=O)c3c(C)c(C)cc(C)c3C)cc2s1,-[11.4 µM],?,?,?,?,-
CCn1nc(NC(=O)c2ccncc2)c2cc3ccccc3nc21,-,-,?,-,-,-
Cc1ccc2[nH]cc(C(O)c3c[nH]c4ccc(C)cc34)c2c1,.,-,.,-,.,.
C=CCSc1nnc(COc2ccc(=O)n(-c3ccccc3)n2)n1CC,?,-,-,-,-,-
Cn1c(=O)c2c(nc(NCc3ccco3)n2CC(O)COc2ccccc2)n(C)c1=O (centres undefined),-,2.6µM,-,?,-,-
Cc1ccc(C(=O)NCCC(C)C)cc1NC(=O)c1nsc2ccccc12,-,-,.,-,.,.
CCOC(=O)c1c(CN2CCCCC2)n(C)c2cc(Br)c(O)cc12,-,10µM,-,-,-,-

# Compound activity deposited in PubChem by National Center for Advancing Translational Sciences (NCATS).
